Test results reported in PubChem BioAssay (NCATS).
Where “and” joins values, the source holds several entries; their conditions need not be identical. Equal entries are not always repeated. Results filed as inconclusive are left out. A call without a number means that no potency is given here. Unmarked numbers belong to inactive results. Calls of active or inactive are those of the source. Calls come from the whole dose curve; as a rule, active = well fitted curve in the direction sought with a large enough effect; inconclusive = small, poorly fitted or top-dose-only effect, or another doubt; inactive = no such curve, though single readings can be large; an effect the other way counts as inactive or inconclusive. Square brackets hold non-standard residues; d marks the D form. Peptide text beside a SMILES is read from it. PhLac = O=C(O)[CH](O)Cc1ccccc1; NMeV = CN[CH](C(=O)O)C(C)C

What was measured:
[1] = target: Cellular tumor antigen p53 (Homo sapiens) (UniProt P04637); experiment: Primary qHTS for small molecule compounds that upregulate eGFP-tagged delta133p53alpha (in N-terminal) cells. (AID 2060322); details: NCI-H358 eGFP-delta133p53alpha fluorescence, 24 h; activation: hits give high values; note: nearly all actives have a fitted effect of over 75% in size; note: potency is the fitted concentration of half-maximal effect; for activation: series mostly up to about 56 µM
How it was run: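 NCI-H358 cells pre-induced 24 h with 10 ng/ml doxycycline to express N-terminal eGFP-delta133p53alpha, then dosed 24 h at 37C without doxycycline; fixed, Hoechst-stained, GFP intensity by laser scanning cytometry, normalized to DMSO (0%) and 57.5 uM 5-azacytidine (100%).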

[2] = target: Aldehyde dehydrogenase, mitochondrial (Homo sapiens) (UniProt P05091); experiment: qHTS for Inhibitors of the Aldehyde Dehydrogenase Family (ALDH2) Primary screen (AID 2061308); note: nearly all actives have a fitted effect of over 55% in size
[3] = target: Retinaldehyde dehydrogenase 3 (Homo sapiens) (UniProt P47895); experiment: qHTS for Inhibitors of the Aldehyde Dehydrogenase Family (ALDH1A3) Primary screen (AID 2061315)

Cellular tumor antigen p53 (Homo sapiens), sequence (P04637 whole entry, looked up): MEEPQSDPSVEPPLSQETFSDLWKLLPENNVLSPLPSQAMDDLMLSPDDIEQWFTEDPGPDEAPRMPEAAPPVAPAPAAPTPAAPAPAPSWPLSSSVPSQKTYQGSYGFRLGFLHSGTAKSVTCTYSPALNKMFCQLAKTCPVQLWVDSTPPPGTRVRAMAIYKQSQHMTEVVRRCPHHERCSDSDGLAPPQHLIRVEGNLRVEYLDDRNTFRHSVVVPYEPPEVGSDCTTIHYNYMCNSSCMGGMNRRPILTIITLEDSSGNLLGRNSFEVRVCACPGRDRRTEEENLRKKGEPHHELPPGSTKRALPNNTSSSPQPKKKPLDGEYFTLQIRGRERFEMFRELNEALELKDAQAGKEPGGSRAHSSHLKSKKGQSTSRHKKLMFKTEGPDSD

Row | SMILES | activation [1] | Potency [2] | Potency [3] | Potency [1]
1 | CC1(C)CC[C@]2(C(=O)O)CC[C@]3(C)C(=CCC4[C@@]5(C)CC[C@H](O)C(C)(C)C5CC[C@]43C)C2C1 (some centres undefined) | -0.763% | inactive | inactive | 
2 | C=C1CCC2C(C)(C)CC(=O)CC2(C)C1CCC(C)CCO (centres undefined) | 6.25% | inactive | inactive | 
3 | OCC1OC(Oc2cc(O)c3c(c2)OC(c2ccc(O)cc2)C(O)C3)C(O)C1O (centres undefined) | -25.2% | inactive | inactive | 
4 | CC1(C)CCCC2(C)C(C(=O)O)=CCC12 (centres undefined) | -24.4% | inactive | inactive | 
5 | CCC(C)C(=O)OC1CC(O)C23C4OCC5(C(O)CC2C1(C)C(O)O4)C3C(=O)C(O)C1(C)C(O)(c2ccoc2)CC2OC251 (centres undefined) | 5.34% | inactive | inactive | 
6 | CC1=C(C)C(=O)OC(C(C)(O)C2CCC3C4CC=C5CC(OC6OC(COC7OC(CO)C(O)C(O)C7O)C(O)C(O)C6O)CC(O)C5(C)C4CCC32C)C1 (centres undefined) | -6.87% | inactive | inactive | 
7 | COc1cc2c(cc1OC)CN(C(=O)[C@@H](NCc1ccncc1)C(C)(C)C)CC2 | 5.25% | inactive | inactive | 
8 | CC(c1c[nH]c2ccccc12)C(O)C(=O)O (centres undefined) | -11.5% | inactive | inactive | 
9 | CC(C)NCCCn1c(Sc2cc3c(cc2I)OCO3)nc2c(N)ncnc21 | 10% | inactive | inactive | 
10 | CN1CCN(C(c2ccccc2)c2ccccc2)CC1 | 14.2% and -0.955% | inactive | inactive | 
11 | CC(C)C1(O[C@@H]2O[C@H](CO)[C@@H](O)[C@H](O)[C@H]2O)CC=C(CO)CC1 (some centres undefined) | 17.9% | inactive | inactive | 
12 | CC(C)CC(=O)NCCn1cc(C(=O)O)c(=O)cc1C(O)c1ccccc1 (centres undefined) | -1.53% | inactive | inactive | 
13 | O=C(Nc1ccc(Cl)cc1)C1CCCN(C(=O)c2cccc(-c3ccco3)c2)C1 (centres undefined) | -4.77% | inactive | inactive | 
14 | C1=Cc2ccccc2C(=C2CCN(CCCCc3nn[nH]n3)CC2)c2ccccc21 | -3% | inactive | inactive | 
15 | OCC(CO)(CO)NCC(O)Cn1c2ccc(Cl)cc2c2cc(Cl)ccc21 (centres undefined) |  | inactive | inactive | 23.9 µM (active)
16 | CC(C)C1NC(=O)C(CC2(O)c3ccccc3N3C(=O)C(Cc4ccccc4)NC32)NC1=O (centres undefined) | -9.82% | inactive | inactive | 
17 | C/C=C/C=C/C=C/C(=O)O[C@@H]1C=C(CO)C(O)(C(=O)OC)[C@@]2(C)CCCC(C)(C)C12 (some centres undefined) | -10.7% | inactive | inactive | 
18 | CC(C)(OC1OC(CO)C(O)C(O)C1O)C1CCC(O)(CO)C2CC(=O)C(C)(O)C2C1 (centres undefined) | 22.9% | inactive | inactive | 
19 | COCCN(C)Cc1ccc2nc3sc(C(=O)N(C)C4CCCCC4)cn3c2c1 | 15.7% | inactive | inactive | 
20 | C=C(C(=O)O[C@H]1C/C(C)=C/CC/C(CO)=C/[C@H]2OC(=O)C(=C)[C@H]12)C(O)CO (some centres undefined) |  | inactive | inactive | 18.6 µM (active)

Row | SMILES | activation [1] | Potency [2] | Potency [3] | Potency [1]
21 | CC(C)C(C(=O)N1CCCC1C(=O)O)N(C)C(=O)C(O)Cc1ccccc1 (centres undefined) (H-[PhLac]-[NMeV]-Pro-OH; configuration not given here) | 22.3% | inactive | inactive | 
22 | CC(C)/C=C1\NC(=O)C(C(C)C)n2c1nc1c(c2=O)C=CC=CO1 (centres undefined) | -7.63% | inactive | inactive | 
23 | CC1C/C=C/C=C\CCCCC(O)C/C=C/C(=O)O1 (centres undefined) | -17.9% | inactive | inactive | 
24 | O=S(=O)(c1ccc(Cl)cc1)N1CCN(c2ccnc3cc(Cl)ccc23)CC1 | -12.5% | inactive | inactive | 
25 | COc1cc([C@H]2OC[C@@H]3[C@@H](c4ccc(O[C@@H]5O[C@H](CO)[C@@H](O)[C@H](O)[C@H]5O)c(OC)c4)OC[C@]23O)ccc1O | 3.57% | inactive | inactive | 
26 | C=CC(=O)Nc1cc(-n2c(=O)ccc3cnc4ccc(-c5ccc(NS(C)(=O)=O)cc5)cc4c32)ccc1C |  | inactive | inactive | 10.7 µM (active)
27 | CC1(c2nc3c(C(N)=O)cccc3[nH]2)CCCN1 (centres undefined) | -1.43% | inactive | inactive | 
28 | C[C@@H]1CC[C@]2(C(=O)O[C@@H]3O[C@H](CO)[C@@H](O)[C@H](O)[C@H]3O)CC[C@]3(C)C(=CCC4[C@@]5(C)C[C@@H](O)[C@H](O)C(C)(C)C5CC[C@]43C)C2[C@]1(C)O (some centres undefined) | -17.6% | inactive | inactive | 
29 | NC1Nc2ccccc2C1(N)CC1NC(=O)C(Cc2ccccc2)NC(=O)C(Cc2ccccc2)NC1=O (centres undefined) | -3.05% | inactive | inactive | 
30 | CC1CCC2(C(=O)O)CCC3(C)C(=CCC4C5(C)CCC(O)C(C)(C(=O)O)C5CCC43C)C2C1(C)O (centres undefined) | -8.4% | inactive | inactive | 
31 | COc1ccc(CN2CCN(C(c3ccc(F)cc3)c3ccc(F)cc3)CC2)c(OC)c1OC | -1.69% and -6.68% | inactive | inactive | 
32 | CC(=O)[C@@H]1CC[C@]2(C(=O)O)CC[C@]3(C)C(CCC4[C@@]5(C)CC[C@H](O)C(C)(C)C5CC[C@]43C)C12 (some centres undefined) | 8.4% | inactive | inactive | 
33 | CC1(C)[C@@H]2CC=C(CO[C@@H]3O[C@H](CO[C@@H]4OC[C@H](O)[C@H](O)[C@H]4O)[C@@H](O)[C@H](O)[C@H]3O)[C@H]1C2 | -4.46% | inactive | inactive | 
34 | CC/C=C(\C(=O)N[C@@H]1C(=O)N2C(C(=O)OCOC(=O)C(C)(C)C)=C(COC(N)=O)CS[C@H]12)c1csc(N)n1 | 2.82% and -18.4% | inactive | inactive | 
35 | CC(C)(C)c1nnc(NS(=O)(=O)c2ccccc2)s1 | 11.7% | inactive | inactive | 
36 | O[C@@](Cc1ncc(CC2(C(F)(F)F)CC2)[nH]1)(c1ccc(-n2cccn2)cc1)C(F)(F)F | -3% | inactive | inactive | 
37 | O=C(O)c1ccc(OC2OC(CO)C(O)C(O)C2O)cc1 (centres undefined) | -11.6% | inactive | inactive | 
38 | COc1cc2ncnc(Nc3cccc(I)c3)c2cc1OC |  | inactive | inactive | 12 µM (active)
39 | C[C@@]12C[C@]3(O)O[C@H](O1)[C@]1(COC(=O)c4ccccc4)[C@H]3C[C@@]12O[C@@H]1O[C@H](CO)[C@@H](O)[C@H](O)[C@H]1O | 25% | inactive | inactive | 
40 | C/C(=C/CO)CC[C@@H]1[C@@](C)(O)CCC2C(C)(C)CCC[C@]21C (some centres undefined) | -7.14% | inactive | inactive | 

Row | SMILES | activation [1] | Potency [2] | Potency [3] | Potency [1]
41 | COc1ccc2nc(S(=O)(=O)Cc3ncc(C)c(OC)c3C)[nH]c2c1 | 6.33% | inactive | inactive | 
42 | C[C@H]1C[C@H]2[C@@H]3CCC4=CC(=O)C=C[C@]4(C)[C@@]3(F)[C@@H](O)C[C@]2(C)[C@@]1(O)C(=O)COP(=O)(O)O | 1% | inactive | inactive | 
43 | C/C=C/c1cc(OC)c2c(c1)[C@@H](C)[C@@H](c1ccc(O)c(OC)c1)O2 | -16% | inactive | inactive | 
44 | CC12CC34CC(O)C5C(CO)(CO)CC(=O)CC5(C)C3CC1C2C4 (centres undefined) | 5.34% | inactive | inactive | 
45 | CC[C@H]1OC(=O)[C@H](C)[C@@H](OC2C[C@@](C)(OC)[C@@H](O)[C@H](C)O2)[C@H](C)[C@@H](OC2O[C@H](C)C[C@H](NC)[C@H]2O)[C@](C)(O)C[C@@H](C)CN(C)[C@H](C)[C@@H](O)[C@]1(C)O (some centres undefined) | 4.33% | inactive | inactive | 
46 | CC#C[C@@H](CC(=O)O)c1ccc(OCc2ccc(CN3CCC4(C=Cc5ccccc54)CC3)s2)cc1 | 4.46% | inactive | inactive | 
47 | C/C=C/C(O)C1OC(=O)CC1Nc1ccc(C(=O)O)cc1 (centres undefined) | 5.34% | inactive | inactive | 
48 | C=C1CCC[C@]2(C)CC[C@@H](C(=C)C(=O)O)[C@H](O)[C@@H]12 | -7.63% | inactive | inactive | 
49 | C[C@@H](c1ccccc1)N(C(N)=NC#N)c1cccc2ncccc12 | 2.33% | inactive | inactive | 
50 | N#Cc1cccc(-c2nc(-c3cccnc3)no2)c1 | -3.34% | inactive | inactive | 
51 | CCCCCCCOc1cc2c(cc1/C(C)=C/c1ccc(C(=O)O)cc1)C(C)(C)CCS2(=O)=O | 3% | inactive | inactive | 
52 | C=C1C(=O)O[C@@H]2CC(C)=C([C@@H](C)CCCO)[C@@H](OC(=O)C(C)C)[C@H]12 | 14.3% | inactive | inactive | 
53 | CC(C)(OC1OC(CO)C(O)C(O)C1O)C1CCC(O)(CO)C2CC(O)C(C)(O)C2C1 (centres undefined) | -19.6% | inactive | inactive | 
54 | CC12CC34C=CC(=O)C(C)(CCC(=O)O)C3C(CC1C4)O2 (centres undefined) | 23.7% | inactive | inactive | 
55 | COc1ccc(C2Oc3c(OC)cc(CCCO)cc3C2COC2OC(CO)C(O)C(O)C2O)cc1OC (centres undefined) | -3.82% | inactive | inactive | 
56 | CC1CCC2(C(=O)O)CCC3(C)C(=CCC4C5(C)C[C@@H](O)[C@@H](O)C(C)(CO)C5CCC43C)C2C1(C)O (some centres undefined) | 11.6% | inactive | inactive | 
57 | COc1cccc(NC[C@@H](O)Cn2c3ccc(Br)cc3c3cc(Br)ccc32)c1 | 29.6% | inactive | inactive | 
58 | C/C(=C\CC[C@H](CO)[C@@H]1CC[C@]2(C)C3=C(CC[C@@]12C)[C@@]1(C)CCC(=O)C(C)(C)C1CC3)C(=O)O (some centres undefined) | -4.58% | inactive | inactive | 
